Bioassay records as filed in PubChem.
Tau ThT inhib: qHTS for Inhibitors of Tau Fibril Formation, Thioflavin T Binding. Potency, µM (titrated, usually from 57.4 µM), for inactives: at the top dose activity, negative = inhibition, hits mostly inhibitors. AID 1460, 2008. 270,000 compounds, 2.1% hits. recombinant tau K18 P301L, heparin-induced fibrillization, ThT fluorescence. Microtubule-associated protein tau (Homo sapiens), P10636; note: potency is the fitted concentration of half-maximal effect; nearly all actives have a fitted effect of over 55% in size
Target sequence (P10636 561-689 P618L limits assumed): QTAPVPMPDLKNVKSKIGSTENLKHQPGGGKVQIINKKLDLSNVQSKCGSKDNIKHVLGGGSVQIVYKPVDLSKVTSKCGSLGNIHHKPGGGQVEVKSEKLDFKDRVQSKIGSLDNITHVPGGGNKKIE
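Heparin-induced (20 uM) aggregation of recombinant human K18 P301L tau, 15 uM unlabeled with 0.24 uM labeled, pH 7 acetate buffer, 6 hr at 37 C with compound. Fibrils quantified by 30 uM ThT fluorescence after 1 hr ambient incubation.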
FBPA coupling cs: qHTS Assay for Inhibitors of Fructose-1,6-bisphosphate Aldolase from Giardia Lamblia: Coupling assay counterscreen. coupling enzyme system counterscreen, AmpLite Red fluorescence. activity change, negative = inhibition, % at 58.2 µM, hits read low. 290,000 compounds, 0.67% hits. AID 2472, 2010; in the data active = activity change below about -30%
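Coupling enzymes only (glyceraldehyde-3-phosphate) + compound, at 57.5 uM final, 10 min RT; add substrate/coupling/AmpLite Red mix, 20 min RT; fluorescence ex 525/em 598 nm. Actives flag coupling-system interference.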
Tau fibril FP: qHTS for Inhibitors of Tau Fibril Formation, Fluorescence Polarization; Microtubule-associated protein tau (Homo sapiens), P10636; K18 P301L tau heparin fibrillization, Alexa594 FP, 6 h; 280,000 compounds, 0.39% hits; Potency, µM (titrated, usually from 57.7 µM), without a hit: top-dose activity, negative = inhibition, actives largely listed as inhibitors; note: potency is the fitted concentration of half-maximal effect; nearly all actives have a fitted effect of over 55% in size
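Recombinant K18 P301L […], labeled with Alexa 594 at 0.24 uM over 15 uM unlabeled; heparin inducer 20 uM final; 37 C, 6 hr; FP endpoint.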
Tau fluor cs: Counterscreen qHTS for Inhibitors of Tau Fibril Formation, Fluorescence Polarization; tau K18 P301L Alexa594 fluorescence, heparin fibrillization; Potency, µM (top dose mostly 57.7 µM), without a hit: top-dose activity change, negative = decrease; 280,000 compounds, 0.93% hits; note: potency is the fitted concentration of half-maximal effect; nearly all actives have a fitted effect of over 55% in size
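Human tau K18 P301L (15 uM unlabeled, 0.24 uM Alexa 594-labeled) in 100 mM sodium acetate pH 7 with 20 uM heparin, 6 hr at 37 C. ThT 30 uM added, 1 hr ambient; Alexa 594 FP and total fluorescence read at 555/632 nm.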
Sfp PPTase inh: qHTS Assay for Inhibitors of Bacillus subtilis Sfp phosphopantetheinyl transferase (PPTase); 4'-phosphopantetheinyl transferase ffp (Bacillus subtilis), Q9F4F7; Biochemical Sfp PPTase activity, qHTS; Potency, µM, for the others: largest response in the series, negative = inhibition, most hits filed as inhibitors; 310,000 compounds, 3.5% hits; AID 1490, 2009;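 note: the enzyme is Sfp with the accession as filed and its product quenches rhodamine fluorescence; potency is the fitted concentration of half-maximal effect; 0% = enzyme reaction without inhibitor and -100% = no enzyme wells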
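Fluorescence-quenching assay with 15 nM Sfp, 5 uM rhodamine-CoA and 12.5 uM BHQ-2-labelled ybbR peptide in pH 7.6 Hepes/MgCl2 buffer. Enzyme was pre-incubated with compound for 15 min at room temperature. Rate was taken from the 30-min fluorescence change (525/598 nm).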
* hit, by the source's call; u = inconclusive; x = not tested or not shown; ! = not active in a repeat; [ ] = another dose, or the depositor's remark. This is a sample that favours compounds with a hit; in the whole collection about 5.2% have one here. Unless noted, calls come from the whole dose curve; as a rule, active = well fitted curve in the direction sought with a large enough effect; inconclusive = small, poorly fitted or top-dose-only effect, or another doubt; inactive = no such curve, though single readings can be large; an effect the other way counts as inactive or inconclusive. Unless noted, % is set by controls: 0 for no effect and ±100 for the full control effect.

SMILES | Tau ThT inhib | FBPA coupling cs | Tau fibril FP | Tau fluor cs | Sfp PPTase inh
O=C(NCc1ccc(F)cc1)c1ccc(CSCc2cccc(Cl)c2)o1 | -15% | x | -3% | -21% | x
CCOCCCNC(=S)NCCCNc1nc2c(C)cc(C)cc2cc1C#N | u | -6 | 2% | -24% | u
O=C(O)COc1ccc(/C=N/NC(=O)c2ccc(-c3csc(Nc4ccc(Cl)cc4)n3)cc2)cc1 | u | 3 | -4% | u | 45µM*
Clc1cnc(N/N=C/c2ccco2)c(Cl)c1 | -1% | -10 | 3% | -3% | 79µM*
COc1ccc(CNc2ccnc(-c3ccccc3CN(C)C)n2)c(OC)c1 | x | 2 | x | x | -2%
Cc1ccc(NC(=O)CSc2nnc3scc(-c4ccc(Cl)cc4)n23)cc1 | 6% | x | u | 0% | x
CCn1c(=O)c2cc(C(=O)NCCc3cccc(C)c3)sc2c2ccccc21 | -8% | x | -13% | -9% | x
CNCCCC12CCC(c3ccccc31)c1ccccc12 | -13% | -4 | 6% | -11% | 89µM*!
O=C(NCc1ccco1)c1cccc(Br)c1 | x | 2 | x | x | 71µM*
C=CCOC(=O)C1=C(C)NC2(O)c3ccccc3C(=O)C12O (stereo not drawn) | 13µM* | 1 | u | -14% | 5%
CCSc1nnc(NC(=O)C2C3CCC(C3)C2C(=O)O)s1 (stereo not drawn) | -1% | 2 | -3% | -4% | -4%
COc1cccc(Cn2c(=O)n(Cc3ccco3)c(=O)c3oc4ccccc4c32)c1 | 3% | x | -7% | -11% | x
Cc1c(CC(=O)O)c(=O)oc2cc3occ(-c4ccc(F)cc4)c3cc12 | x | 7 | x | x | 40µM*
CCOc1cc(/C=C2\C(=O)ON=C2C)ccc1OCc1ccccc1 | u | 2 | -7% | -9% | 22µM*
O=C(Nc1nc2ccc(F)cc2s1)c1nc(S(=O)(=O)Cc2ccccc2)ncc1Cl | 7.1µM* | x | -13% | -30% | x
Oc1ccc2ccccc2c1/C=N/n1cnnc1 | u | 2 | 5% | -13% | 1%
CCSc1nc(=S)cc(C)[nH]1 | u | -4 | u | -18% | 22µM*
CCOc1ccc(CC(=O)OCN2C(=O)c3ccccc3C2=O)cc1 | -7% | x | 0% | -10% | 89µM*
COc1cc(/C=N/NC(=O)CCn2c3ccccc3c3ccccc32)ccc1O | u | 4 | 10% | 25µM*[quencher] | 6%
CN1C(C(=O)c2ccccc2)=C(NC(=O)c2ccccc2Br)c2ccccc2S1(=O)=O | 2% | x | u | u | x
CC(=O)Nc1ccc(S(=O)(=O)NC2=C(N3CCN(Cc4ccccc4)CC3)C(=O)c3ccccc3C2=O)cc1 | 16µM* | -44* | -9% | 14µM*[quencher] | 7%
Fc1ccc(-c2cnn3c(-c4cccs4)ccnc23)cc1 | 1.4µM* | -1 | -15% | -14% | -5%
CCc1ccc(NC(=O)CCS(=O)(=O)c2cccc3nsnc23)cc1 | u | -5 | -11% | -18% | 79µM*
Cc1ccn2c(Nc3c(C)cccc3C)c(-c3ccc(Cl)s3)nc2c1 | u | x | 2% | u | x
CCOC(=O)CSC1=C(C#N)C(=O)NC(c2ccc(OC)cc2)S1 (stereo not drawn) | u | 2 | -14% | -6% | 45µM*
SMILES | Tau ThT inhib | FBPA coupling cs | Tau fibril FP | Tau fluor cs | Sfp PPTase inh
CCn1c2ccc(C)cc2c2nnc(NN)nc21 | u | -6 | -13% | -5% | -17%
CCC(=O)N1c2ccc(S(=O)(=O)N3CCCCCC3)cc2CC1C (stereo not drawn) | 4% | x | 0% | 0% | x
CCOc1ccc(N(C)S(=O)(=O)c2ccc3c(c2)C(C)(C)C(=O)N3C)cc1 | 10% | x | 0% | 0% | x
O=C(Nc1ccccc1C(=O)OCc1cc(=O)n2c3c(sc2n1)CCCC3)c1cccc(Cl)c1 | -1% | x | 7% | 2% | x
COc1ccc(Nc2cc(C(=O)NCCCN(C)Cc3ccccc3)c3ccccc3n2)cc1 | u | x | u | 13µM*[quencher] | x
CCN1/C(=C/c2ccc3cc(C)ccc3[n+]2CC)Sc2ccccc21 | 18µM* | 6 | u | 14% | 11µM*
Cc1nc2c(ccc3c2ccc2nc(C)sc23)s1 | -6% | 0 | 3% | -3% | 4%
Cc1nc(N2CCN(S(=O)(=O)c3ccccc3C#N)CC2)c2c(-c3cccs3)csc2n1 | -8% | -1 | -2% | -22% | 12%
C=CCN1C(=O)/C(=c2\sc3nc(=O)c(Cc4ccccc4Cl)nn3c2=O)c2ccccc21 | u | 1 | u | -12% | 11µM*
CC(NCc1ccc(F)cc1)C(=O)NC1CCCCC1 (stereo not drawn) | 32µM* | -2 | -20% | -21% | 1%
Cc1cccc(/N=C/c2nc(-c3ccccc3Br)oc2O)n1 | u | 2 | -10% | u | 1%
C[C@H](N)C(=O)N[C@@H](Cc1ccc(F)cc1)C(=O)N[C@@H](CCCN=C(N)N)C(=O)N[C@@H](CC1CCCCC1)C(=O)N[C@@H](CCCCN=C(N)N)C(=O)N[C@@H](Cc1ccc(O)cc1)C(N)=O | x | 0 | x | x | -2%
CCCn1c(SCc2nc(-c3ccc(OC)c(OC)c3)no2)nnc1-c1ccccc1 | -16% | x | -7% | -13% | x
Cc1cccc(-c2c(O)cc(=O)[nH]c2Cl)c1 | 4% | -3 | 4% | 5% | u
CC(=O)OCC(CO)OC(C)=O (stereo not drawn) (tested in a mixture with another compound) | x | 1 | x | x | 0%
Cc1nc(N)sc1-c1csc(Nc2ccccc2)n1 | 11µM* | -13 | u | 25µM*[quencher] | -10%
